# Experimental data from the supplement of paper PMC4466140.
# Experiments:
# Experiment in all cases: SPOT peptide array binding signal intensity (averaged, normalized) (arbitrary units (background-subtracted, floor 0; scale differs between SH3 domains)); higher = stronger binding of the SH3 domain to the peptide
# AgAbp1 = target: AgAbp1
# Procedure, shortened: (§1)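 Four yeast species supplied the SH3 domains, which were expressed as GST fusions in E. coli BL21(DE3) and purified on glutathione Sepharose. Incubation with cellulose membranes carrying synthetic 15-mer peptides, cysteines exchanged for serines, ran overnight at 4°C at 10 μg/ml in TBS-based blocking buffer. Binding signal is reported as normalized, background-subtracted spot intensity averaged over replicates, in arbitrary units not shared between domains.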
# AgBbc1 = target: AgBbc1
# Procedure, shortened: as §1
# AgBem1-D1 = target: AgBem1-D1
# Procedure, shortened: as §1
# AgBzz1-D1 = target: AgBzz1-D1
# Procedure, shortened: as §1
# AgBzz1-D2 = target: AgBzz1-D2
# Procedure, shortened: as §1
# AgCyk3 = target: AgCyk3
# Procedure, shortened: as §1
# AgFus1 = target: AgFus1
# Procedure, shortened: as §1
# AgHof1 = target: AgHof1
# Procedure, shortened: as §1
# AgHse1 = target: AgHse1
# Procedure, shortened: as §1
# AgLsb1 = target: AgLsb1
# Procedure, shortened: as §1
# AgLsb4 = target: AgLsb4
# Procedure, shortened: as §1
# AgMyo5 = target: AgMyo5
# Procedure, shortened: as §1
# AgNbp2 = target: AgNbp2
# Procedure, shortened: as §1
# AgRvs167 = target: AgRvs167
# Procedure, shortened: as §1
# AgSho1 = target: AgSho1
# Procedure, shortened: as §1
# AgSla1-D1-D2 = target: AgSla1-D1-D2
# Procedure, shortened: as §1
# AgSla1-D3 = target: AgSla1-D3
# Procedure, shortened: as §1
# CaAbp1-D1 = target: CaAbp1-D1
# Procedure, shortened: as §1
# CaAbp1-D2 = target: CaAbp1-D2
# Procedure, shortened: as §1
# CaBbc1 = target: CaBbc1
# Procedure, shortened: as §1
# CaBem1-D1 = target: CaBem1-D1
# Procedure, shortened: as §1
# CaBzz1-D1 = target: CaBzz1-D1
# Procedure, shortened: as §1
# CaBzz1-D2 = target: CaBzz1-D2
# Procedure, shortened: as §1
# CaCyk3 = target: CaCyk3
# Procedure, shortened: as §1
# CaFus1 = target: CaFus1
# Procedure, shortened: as §1
# CaHof1 = target: CaHof1
# Procedure, shortened: as §1
# CaHse1 = target: CaHse1
# Procedure, shortened: as §1
# CaLsb1 = target: CaLsb1
# Procedure, shortened: as §1
# CaLsb4 = target: CaLsb4
# Procedure, shortened: as §1
# CaMyo5 = target: CaMyo5
# Procedure, shortened: as §1
# CaNbp2 = target: CaNbp2
# Procedure, shortened: as §1
# CaRvs167 = target: CaRvs167
# Procedure, shortened: as §1
# CaRvs167-3 = target: CaRvs167-3
# Procedure, shortened: as §1
# CaSho1 = target: CaSho1
# Procedure, shortened: as §1
# CaSla1-D1-D2 = target: CaSla1-D1-D2
# Procedure, shortened: as §1
# CaSla1-D3 = target: CaSla1-D3
# Procedure, shortened: as §1
# ScAbp1 = target: ScAbp1
# Procedure, shortened: as §1
# ScBbc1 = target: ScBbc1
# Procedure, shortened: as §1
# ScBem1-D1 = target: ScBem1-D1
# Procedure, shortened: as §1
# ScBzz1-D1 = target: ScBzz1-D1
# Procedure, shortened: as §1
# ScBzz1-D2 = target: ScBzz1-D2
# Procedure, shortened: as §1
# ScCyk3 = target: ScCyk3
# Procedure, shortened: as §1
# ScFus1 = target: ScFus1
# Procedure, shortened: as §1
# ScHof1 = target: ScHof1
# Procedure, shortened: as §1
# ScHse1 = target: ScHse1
# Procedure, shortened: as §1
# ScLsb1 = target: ScLsb1
# Procedure, shortened: as §1
# ScLsb2 = target: ScLsb2
# Procedure, shortened: as §1
# ScLsb3 = target: ScLsb3
# Procedure, shortened: as §1
# ScLsb4 = target: ScLsb4
# Procedure, shortened: as §1
# ScMyo3 = target: ScMyo3
# Procedure, shortened: as §1
# ScMyo5 = target: ScMyo5
# Procedure, shortened: as §1
# ScNbp2 = target: ScNbp2
# Procedure, shortened: as §1
# ScPex13 = target: ScPex13
# Procedure, shortened: as §1
# ScRvs167 = target: ScRvs167
# Procedure, shortened: as §1
# ScSho1 = target: ScSho1
# Procedure, shortened: as §1
# ScSla1-D1-D2 = target: ScSla1-D1-D2
# Procedure, shortened: as §1
# ScSla1-D3 = target: ScSla1-D3
# Procedure, shortened: as §1
# SpAbp1-D1 = target: SpAbp1-D1
# Procedure, shortened: as §1
# SpBbc1 = target: SpBbc1
# Procedure, shortened: as §1
# SpBzz1-D1 = target: SpBzz1-D1
# Procedure, shortened: as §1
# SpBzz1-D2 = target: SpBzz1-D2
# Procedure, shortened: as §1
# SpCyk3 = target: SpCyk3
# Procedure, shortened: as §1
# SpHof1 = target: SpHof1
# Procedure, shortened: as §1
# SpHof1-2 = target: SpHof1-2
# Procedure, shortened: as §1
# SpHof1-3 = target: SpHof1-3
# Procedure, shortened: as §1
# SpHse1 = target: SpHse1
# Procedure, shortened: as §1
# SpLsb1 = target: SpLsb1
# Procedure, shortened: as §1
# SpLsb4 = target: SpLsb4
# Procedure, shortened: as §1
# SpMyo1 = target: SpMyo1
# Procedure, shortened: as §1
# SpNbp2 = target: SpNbp2
# Procedure, shortened: as §1
# SpPex13 = target: SpPex13
# Procedure, shortened: as §1
# SpRvs167 = target: SpRvs167
# Procedure, shortened: as §1
# SpSla1-D1-D2 = target: SpSla1-D1-D2
# Procedure, shortened: as §1
# SpSla1-D3 = target: SpSla1-D3
# Procedure, shortened: as §1
binder,measurement,setting,value
QGYPRQPQRPQRYHP,SPOT peptide array binding signal intensity,AgAbp1,15.5
same,SPOT peptide array binding signal intensity,AgBbc1,187
same,SPOT peptide array binding signal intensity,AgBem1-D1,≤ 0
same,SPOT peptide array binding signal intensity,AgBzz1-D1,8
same,SPOT peptide array binding signal intensity,AgBzz1-D2,22.5
same,SPOT peptide array binding signal intensity,AgCyk3,≤ 0
same,SPOT peptide array binding signal intensity,AgFus1,≤ 0
same,SPOT peptide array binding signal intensity,AgHof1,0.5
same,SPOT peptide array binding signal intensity,AgHse1,17.5
same,SPOT peptide array binding signal intensity,AgLsb1,≤ 0
same,SPOT peptide array binding signal intensity,AgLsb4,47
same,SPOT peptide array binding signal intensity,AgMyo5,≤ 0
same,SPOT peptide array binding signal intensity,AgNbp2,≤ 0
same,SPOT peptide array binding signal intensity,AgRvs167,0.333
same,SPOT peptide array binding signal intensity,AgSho1,≤ 0
same,SPOT peptide array binding signal intensity,AgSla1-D1-D2,2
same,SPOT peptide array binding signal intensity,AgSla1-D3,≤ 0
same,SPOT peptide array binding signal intensity,CaAbp1-D1,25.5
same,SPOT peptide array binding signal intensity,CaAbp1-D2,11
same,SPOT peptide array binding signal intensity,CaBbc1,329
same,SPOT peptide array binding signal intensity,CaBem1-D1,15
same,SPOT peptide array binding signal intensity,CaBzz1-D1,144
same,SPOT peptide array binding signal intensity,CaBzz1-D2,32.5
same,SPOT peptide array binding signal intensity,CaCyk3,13
same,SPOT peptide array binding signal intensity,CaFus1,≤ 0
same,SPOT peptide array binding signal intensity,CaHof1,≤ 0
same,SPOT peptide array binding signal intensity,CaHse1,≤ 0
same,SPOT peptide array binding signal intensity,CaLsb1,≤ 0
same,SPOT peptide array binding signal intensity,CaLsb4,1180
same,SPOT peptide array binding signal intensity,CaMyo5,≤ 0
same,SPOT peptide array binding signal intensity,CaNbp2,≤ 0
same,SPOT peptide array binding signal intensity,CaRvs167,2.5
same,SPOT peptide array binding signal intensity,CaRvs167-3,≤ 0
same,SPOT peptide array binding signal intensity,CaSho1,12.5
same,SPOT peptide array binding signal intensity,CaSla1-D1-D2,≤ 0
same,SPOT peptide array binding signal intensity,CaSla1-D3,≤ 0
same,SPOT peptide array binding signal intensity,ScAbp1,10
same,SPOT peptide array binding signal intensity,ScBbc1,40.2
same,SPOT peptide array binding signal intensity,ScBem1-D1,2.5
same,SPOT peptide array binding signal intensity,ScBzz1-D1,≤ 0
same,SPOT peptide array binding signal intensity,ScBzz1-D2,11
same,SPOT peptide array binding signal intensity,ScCyk3,≤ 0
same,SPOT peptide array binding signal intensity,ScFus1,≤ 0
same,SPOT peptide array binding signal intensity,ScHof1,0.75
same,SPOT peptide array binding signal intensity,ScHse1,≤ 0
same,SPOT peptide array binding signal intensity,ScLsb1,9.5
same,SPOT peptide array binding signal intensity,ScLsb2,≤ 0
same,SPOT peptide array binding signal intensity,ScLsb3,1040
same,SPOT peptide array binding signal intensity,ScLsb4,25
same,SPOT peptide array binding signal intensity,ScMyo3,≤ 0
same,SPOT peptide array binding signal intensity,ScMyo5,≤ 0
same,SPOT peptide array binding signal intensity,ScNbp2,3.5
same,SPOT peptide array binding signal intensity,ScPex13,29.5
same,SPOT peptide array binding signal intensity,ScRvs167,≤ 0
same,SPOT peptide array binding signal intensity,ScSho1,16
same,SPOT peptide array binding signal intensity,ScSla1-D1-D2,12
same,SPOT peptide array binding signal intensity,ScSla1-D3,≤ 0
same,SPOT peptide array binding signal intensity,SpAbp1-D1,≤ 0
same,SPOT peptide array binding signal intensity,SpBbc1,3.5
same,SPOT peptide array binding signal intensity,SpBzz1-D1,226
same,SPOT peptide array binding signal intensity,SpBzz1-D2,0.5
same,SPOT peptide array binding signal intensity,SpCyk3,≤ 0
same,SPOT peptide array binding signal intensity,SpHof1,5
same,SPOT peptide array binding signal intensity,SpHof1-2,≤ 0
same,SPOT peptide array binding signal intensity,SpHof1-3,0.5
same,SPOT peptide array binding signal intensity,SpHse1,2
same,SPOT peptide array binding signal intensity,SpLsb1,4
same,SPOT peptide array binding signal intensity,SpLsb4,1230
same,SPOT peptide array binding signal intensity,SpMyo1,≤ 0
same,SPOT peptide array binding signal intensity,SpNbp2,≤ 0
same,SPOT peptide array binding signal intensity,SpPex13,1
same,SPOT peptide array binding signal intensity,SpRvs167,3
same,SPOT peptide array binding signal intensity,SpSla1-D1-D2,≤ 0
same,SPOT peptide array binding signal intensity,SpSla1-D3,≤ 0
